This is a sample that favours compounds with a hit; in the whole collection about 3.7% have one here.
WRN helicase inh: inhibitors of human WRN helicase; 0.46% of 360,000 active; Q14191; AID 651768; WRN helicase unwinding, fluorescent forked duplex, kinetic; Potency, µM (doses to about 114 µM), usual class: inhibitors; further: nearly all actives have a fitted effect of over 55% in size
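WRN at 20 nM final was preincubated with compound for 15 min at room temperature; reaction started with 100 nM forked duplex oligonucleotide carrying fluorophore and quencher plus 2 mM ATP (final). Unwinding followed kinetically by red fluorescence (ex 525/em 598 nm).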
TCR activator: activators of T cell receptors; AID 504894; primary human leukocytes, anti-CD3, IL-2 HTRF, 48 h; 330,000 tested, under 10 active; Potency, µM (top dose mostly 9.22 µM), usual class: activators
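HTRF read-out of IL-2 secretion: europium cryptate donor excited at 320nm, d2 acceptor emission at 665nm. Cells were primary human leukocytes incubated 48 hr with compounds and a-CD3 beads, supplying TCR signal only.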
PLK1 PBD block: PLK1 (human) polo-box domain binding inhibition; AID 720504; Potency, µM, hits mostly inhibitors; 2.8% of 360,000 active; Plk1 PBD binding of FITC phosphopeptide, fluorescence polarization; further: series mostly up to about 57 µM; nearly all actives have a fitted effect of over 65% in size
VDR inhibitor: vitamin D3 receptor (human) inhibition. P11473. VDR-SRC2-3 peptide fluorescence polarization, 2 h. Potency, µM, actives largely listed as inhibitors. 0.93% of 400,000 active. AID 504847
Target sequence (P11473 whole entry, looked up): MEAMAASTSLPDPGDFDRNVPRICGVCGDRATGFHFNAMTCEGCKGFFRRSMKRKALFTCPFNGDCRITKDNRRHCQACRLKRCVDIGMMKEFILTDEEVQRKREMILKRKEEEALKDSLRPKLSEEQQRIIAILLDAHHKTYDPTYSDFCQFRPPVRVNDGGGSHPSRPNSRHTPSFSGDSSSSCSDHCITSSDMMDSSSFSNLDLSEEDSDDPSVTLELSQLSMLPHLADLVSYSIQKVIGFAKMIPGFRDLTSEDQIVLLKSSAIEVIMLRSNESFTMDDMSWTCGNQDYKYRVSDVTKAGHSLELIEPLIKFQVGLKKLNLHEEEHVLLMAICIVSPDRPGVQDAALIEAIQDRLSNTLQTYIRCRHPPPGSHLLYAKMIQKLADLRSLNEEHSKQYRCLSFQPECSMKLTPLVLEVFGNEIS
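After 23 nl compound addition and a short centrifugation, plates sat for 2 hours at ambient temperature; polarization of fluorescence then indicated loss of VDR binding to peptide SRC2-3.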
PI5P4K alpha inh: inhibitors of human PI5P4K alpha; AID 652105; PI5P4Kalpha enzyme, ADP-Glo luminescence, 60 min; hits give low values; max response, %; P48426; 1.2% of 330,000 active; active means max response of -50% or lower; inconclusive means between -30% and -50%; inactive means -30% or higher; further: value at the top dose of about 77 µM
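Reactions run in 0.038 M HEPES pH 7.4, 0.28 mM EGTA, 0.1% CHAPS and 5% DMSO, with PI5P4Kalpha, substrate, compound and 5 microM ATP final, one hour at room temperature. Readout is ADP-Glo luminescence.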
FEN1 inhibitor: human FEN1 inhibition | P39748 | Recombinant FEN1 flap cleavage, fluorescence, 15 min | Potency, µM (top dose mostly 114 µM), usual class: inhibitors | 0.35% of 390,000 active; further: nearly all actives have a fitted effect of over 65% in size
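Quantitative HTS format: each compound was titrated, incubated with 10 nM nuclease for 15 min at room temperature, then challenged with flap substrate at 50 nM final. Signal change over 15 min gave concentration–effect curves.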
Of the large screens only hits and unclear results are named; the others gave an inactive call. Unless noted, the call rests on the fitted dose curve; in most records, active means well fitted curve in the direction sought with a large enough effect; inconclusive means small, poorly fitted or top-dose-only effect, or another doubt; inactive means no such curve, though single readings can be large; an effect the other way counts as inactive or inconclusive.

CC(=O)N1CCN(C(=O)CSc2ncnc3sc(C)c(C)c23)CC1	PLK1 PBD block 30µM
O=C(NC1CCS(=O)(=O)C1)Oc1ccccc1 (configuration not stated)	PLK1 PBD block 26.7µM
CCNC(=O)c1sc(=S)n(-c2ccc(C)cc2)c1N	PLK1 PBD block inconclusive (no result: PI5P4K alpha inh)
NNC(=O)c1ccc(C(=O)N(c2ccccc2)c2ccccc2)cc1	none (no result: WRN helicase inh, TCR activator, PLK1 PBD block, VDR inhibitor, PI5P4K alpha inh)
Cc1cccc(NC(=O)C2CCN(S(=O)(=O)c3ccc4c(c3)NC(=O)CO4)CC2)c1	none
COc1cc2c(NC3CCN(C)CC3)nc(N3CCCN(C)CC3)nc2cc1OCCCCCN	FEN1 inhibitor 8.91µM (no result: WRN helicase inh, TCR activator, PLK1 PBD block, VDR inhibitor, PI5P4K alpha inh)
CN=C(c1ccc(C)cc1)n1c(=S)nc(-c2ccc(C)cc2)n(C)c1=S	none
COc1cccc(C(=O)NCCSCc2ccccc2Cl)c1	none (no result: TCR activator)
Cc1ccc(NC(=O)CN2C(=O)C(c3ccc(C(C)(C)C)cc3)=NC2(C)C)cc1	none (no result: WRN helicase inh, TCR activator, PLK1 PBD block, PI5P4K alpha inh)
COc1cc(NS(=O)(=O)c2ccc(NC(=S)NC(=O)/C=C/c3ccc(OC)c(OC)c3)cc2)ncn1	PLK1 PBD block 13µM, FEN1 inhibitor 45µM
O=C(NC1CC(=O)N(c2ccc(F)cc2)C1)C(c1ccccc1)c1ccccc1 (configuration not stated)	none (no result: WRN helicase inh, TCR activator, PLK1 PBD block, PI5P4K alpha inh)
COc1ccc(/C=C2\C(=O)NC(=O)c3ccccc32)cc1OC	PLK1 PBD block 4.7µM, VDR inhibitor inconclusive
Cc1ccc(SCc2c(C#N)c3ccccc3n2C)cc1	PLK1 PBD block 5.3µM
CC(C)C[C@H](NC(=O)[C@H](CC(C)C)NC(=O)[C@@H](Cc1c[nH]c2ccccc12)NC(=O)[C@H](Cc1ccccc1)NC(=O)[C@@H](Cc1c[nH]c2ccccc12)NC(=O)[C@H](CCC(N)=O)NC(=O)[C@H](CCC(N)=O)NC(=O)[C@@H]1CCCN1C(=O)[C@H](CCCCN)NC(=O)[C@@H]1CCCN1C(=O)[C@H](N)CCCN=C(N)N)C(N)=O	none (no result: WRN helicase inh, TCR activator, PLK1 PBD block, PI5P4K alpha inh, FEN1 inhibitor)
CC1CC=CC2C1C(=O)N(Cc1ccccc1)C2c1ccc(-c2ccc(N(C)C)cc2)cc1F (configuration not stated)	none (no result: WRN helicase inh, TCR activator, PLK1 PBD block, PI5P4K alpha inh)
Cc1ccc(C(=O)OCC(=O)Nc2cccc(Cl)c2C)c(O)c1	none
O=c1ccc2ccccc2[nH]1	none (no result: WRN helicase inh, TCR activator, PLK1 PBD block, PI5P4K alpha inh, FEN1 inhibitor)
COCCN(C(=S)Nc1c(C)cc(C)cc1C)C(C)c1cccnc1 (configuration not stated)	WRN helicase inh inconclusive, PLK1 PBD block 5.97µM, VDR inhibitor 44.7µM
CN1CC(O)(C(O)C(O)C(O)CO)SC1=S (configuration not stated)	PLK1 PBD block 21.2µM (no result: TCR activator, VDR inhibitor, FEN1 inhibitor)
N#CC1=C(N)Oc2ccc3ccc(O)cc3c2C1c1cccnc1 (configuration not stated)	none (no result: TCR activator, PI5P4K alpha inh)
CC(=O)Nc1ccc(S(=O)(=O)Nc2nnc(CC(C)(C)C)s2)cc1	PLK1 PBD block 27µM, VDR inhibitor inconclusive
CCOC(=O)c1cccc(Nc2nc(C(=O)OCC)nc3ccccc23)c1	none (no result: WRN helicase inh, TCR activator, PLK1 PBD block, PI5P4K alpha inh)
N#CC1=C(SCC(=O)NCc2ccccc2)NC(=O)CC1c1ccco1 (configuration not stated)	PLK1 PBD block 9.5µM
CC(=O)N1c2ccc(S(=O)(=O)N3CCC(C(=O)Nc4cccc(C)c4C)CC3)cc2CC1C (configuration not stated)	PLK1 PBD block 24µM
C=CCOc1ccc(/C=C2\SC(=S)N(C(C(=O)O)c3ccccc3)C2=O)cc1 (configuration not stated)	PLK1 PBD block 30µM, VDR inhibitor 79µM
C[C@H](CN1c2ccccc2Sc2cccnc21)N(C)C	none (no result: WRN helicase inh, TCR activator, PLK1 PBD block, PI5P4K alpha inh, FEN1 inhibitor)
O=C1/C(=C\c2cccs2)Sc2ccc3ccccc3c21	WRN helicase inh inconclusive
COC(=O)[C@H](CCSC)NC(=O)c1ccc(NC[C@@H](N)CS)cc1-c1ccccc1	VDR inhibitor 10µM (no result: WRN helicase inh, TCR activator, PLK1 PBD block, PI5P4K alpha inh, FEN1 inhibitor)
O=C(Nc1ccccc1)Oc1ccc[nH]c1=O	PLK1 PBD block 15µM
O=C1OCCC1N(C(=O)C1CC1)c1cccc(Cl)c1 (configuration not stated)	none (no result: WRN helicase inh, TCR activator, PLK1 PBD block, PI5P4K alpha inh, FEN1 inhibitor)
COc1ccccc1-n1c(N)c(C(N)=O)sc1=S	PLK1 PBD block 19µM (no result: PI5P4K alpha inh)
CCOc1ccc(-c2cc(-c3nc(-c4cc(OC)c(OC)c(OC)c4)no3)[nH]n2)cc1Cl	none (no result: WRN helicase inh, TCR activator, PLK1 PBD block, PI5P4K alpha inh)
O=C(Nc1ccc(Cl)cc1Cl)c1cccc(N2C(=O)C=CC2=O)c1	PLK1 PBD block 1.9µM, VDR inhibitor inconclusive, PI5P4K alpha inh -51
Cc1ccc(CCNC(=O)C2CCCN(S(=O)(=O)c3c(C)nn(C)c3C)C2)cc1 (configuration not stated)	PLK1 PBD block 27µM
COc1cc(/C=C(\C#N)C(=O)Nc2ccccn2)ccc1O	PI5P4K alpha inh -52
C=CCOc1c(Br)cc(/C=N/O)cc1OCC	PLK1 PBD block 30µM
O=C(/C=C/c1ccco1)N(c1ccccn1)c1ccccn1	WRN helicase inh 50µM, PLK1 PBD block inconclusive, PI5P4K alpha inh inconclusive, FEN1 inhibitor inconclusive
CCN(CC)CCNC(=O)c1ccc2c(=O)n3nc(Nc4cccc(Cl)c4C)sc3nc2c1	none (no result: WRN helicase inh, TCR activator, PLK1 PBD block, PI5P4K alpha inh)
COC(=O)c1cc(=O)nc(NN=C2CCCCC2)s1	none (no result: TCR activator, VDR inhibitor, FEN1 inhibitor)
Cc1cccc(OCCCCCNCCO)c1	none (no result: PI5P4K alpha inh)
Clc1ccc(OCCN2CCCCC2)cc1Cl	none
CN(C)S(=O)(=O)c1cccc(-c2nnc(SCc3cc(Cl)cc4c3OCOC4)n2N)c1	PLK1 PBD block 9.5µM, VDR inhibitor inconclusive
Cc1cc(=O)n2[nH]c(C)c(-c3ccccc3)c2n1	none
CCN(CC)CCNC(=O)CCn1c(=O)c2cccn2c2cccnc21	none (no result: WRN helicase inh, TCR activator, PLK1 PBD block, PI5P4K alpha inh)
Cn1cc(Br)c(C(=O)n2cc(Br)cn2)n1	PLK1 PBD block 17µM, VDR inhibitor inconclusive
CC(C)CCN1C(=O)c2cccc3c(N)ccc(c23)C1=O	PLK1 PBD block 5.3µM, FEN1 inhibitor inconclusive
N#Cc1nc(-c2ccc(OCc3ccccc3Cl)cc2)oc1N1CCC(C(N)=O)CC1	none (no result: WRN helicase inh, TCR activator, PLK1 PBD block, PI5P4K alpha inh)
CC(C)OCCCNC(=O)CN1CCN(Cc2ccccc2Cl)C1=O	PLK1 PBD block 3.4µM, PI5P4K alpha inh inconclusive
C=CCN(C(=O)CCc1ccccc1OC)c1nc(-c2ccc(S(C)(=O)=O)cc2)cs1	none
O=C(N/N=C/c1c[nH]c2ccccc12)c1cc(-c2cccc3ccccc23)n[nH]1	PI5P4K alpha inh -56
Cn1c(=O)n(C)c2cc(/C=N/NC(=O)c3ccc(Cl)cc3)ccc21	PLK1 PBD block 30µM, VDR inhibitor inconclusive
Cc1ccc(-c2[nH]c(-c3ccccc3)nc2SCC(=O)NCC2CCCO2)cc1 (configuration not stated)	FEN1 inhibitor inconclusive
Cc1ccc(C2C(C#N)=C(N)Oc3n[nH]c(-c4cccnc4)c32)o1 (configuration not stated)	PLK1 PBD block inconclusive, PI5P4K alpha inh inconclusive

Assay outcomes from PubChem.
